Inconclusive results are not listed. Active and inactive are the calls of the source. The call rests on the fitted dose curve; in most records, active means well fitted inhibition curve with a large enough effect; inconclusive means small, poorly fitted or top-dose-only effect; inactive means flat fitted curve, though single readings scatter.
Key:
CRL-7250 = normal cell line; assay: Cytotoxic Profiling of Annotated Libraries Using Quantitative High-Throughput Screening (AID 1296008); conditions: Five cell lines viability, CellTiter-Glo ATP luminescence, 48-72 h; hits give low values; on max response: on the % scale 0 is the no-effect control and ±100 the full control effect
Summary of the method: (§1)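 Cells exposed to compounds for 48 or 72 hr at 37 degrees Celsius. Viability read as ATP-coupled luminescence with CellTiter-Glo after 10 min at room temperature.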

HEK293 = assay: as above; conditions: Five cell lines viability, CellTiter-Glo ATP luminescence, 48-72 h; hits give low values
Summary of the method: as §1

HaCat = assay: as above; conditions: Five cell lines viability, CellTiter-Glo ATP luminescence, 48-72 h; hits give low values
Summary of the method: as §1

KB-3-1 = assay: as above; conditions: Five cell lines viability, CellTiter-Glo ATP luminescence, 48-72 h, hits give low values
Summary of the method: as §1

NIH3T3 = assay: as above; conditions: Five cell lines viability, CellTiter-Glo ATP luminescence, 48-72 h; hits give low values
Summary of the method: as §1

MCC-13 = assay: qHTS assay to identify novel small-molecules to repurpose for Merkel cell carcinoma treatment (AID 1296009); conditions: MCC and control cell lines, CellTiter-Glo viability, 72 h; series mostly up to 46 µM
Summary of the method: (§2)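 Cells were treated for 72 hr at 37 degree celsius with compounds in 8- or 11-point dose response. Viability was read by CellTiter-Glo luminescence, normalized to no-cell (cytotoxicity) and DMSO controls.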

MCC-26 = assay: as above; conditions: MCC and control cell lines, CellTiter-Glo viability, 72 h; series mostly up to 46 µM
Summary of the method: as §2

MKL-1 = assay: as above; conditions: MCC and control cell lines, CellTiter-Glo viability, 72 h; series mostly up to 46 µM
Summary of the method: as §2

MKL-2 = assay: as above; conditions: MCC and control cell lines, CellTiter-Glo viability, 72 h; series mostly up to 46 µM
Summary of the method: as §2

PAD = assay: qHTS profiling for inhibitors of Plasmodium falciparum proliferation (AID 504749);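 further: 0% = DMSO vehicle and full inhibition = artemisinin control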; conditions: P. falciparum in erythrocytes, SYBR Green DNA, 72 h; series mostly up to 28.7 µM
Summary of the method: (§3)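 P. falciparum-infected erythrocytes (0.3% parasitemia, 2.5% hematocrit) incubated with compound 72 h at 37 C, 5% CO2. Parasite DNA detected by SYBR Green after lysis, overnight at room temperature; normalised to 0.29 uM artemisinin and DMSO.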

PC15 = assay: as above; conditions: P. falciparum in erythrocytes, SYBR Green DNA, 72 h; series mostly up to 28.7 µM
Summary of the method: as §3

PC26 = assay: as above; conditions: P. falciparum in erythrocytes, SYBR Green DNA, 72 h; series mostly up to 28.7 µM
Summary of the method: as §3

PC49 = assay: as above; conditions: P. falciparum in erythrocytes, SYBR Green DNA, 72 h; series mostly up to 28.7 µM
Summary of the method: as §3

SC27B = assay: as above; conditions: P. falciparum in erythrocytes, SYBR Green DNA, 72 h; series mostly up to 28.7 µM
Summary of the method: as §3

TAB109 = assay: as above; conditions: P. falciparum in erythrocytes, SYBR Green DNA, 72 h; series mostly up to 28.7 µM
Summary of the method: as §3

TAB113 = assay: as above; conditions: P. falciparum in erythrocytes, SYBR Green DNA, 72 h; series mostly up to 28.7 µM
Summary of the method: as §3

TAB165 = assay: as above; conditions: P. falciparum in erythrocytes, SYBR Green DNA, 72 h; series mostly up to 28.7 µM
Summary of the method: as §3

HEK293T = assay: qHTS assay to identify novel small-molecules to repurpose for Merkel cell carcinoma treatment (AID 1296009); conditions: MCC and control cell lines, CellTiter-Glo viability, 72 h; at 44.8 µM (top of the series) unless noted
Summary of the method: as §2

W2 = assay: qHTS profiling for inhibitors of Plasmodium falciparum proliferation (AID 504749);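 further: 0% = DMSO vehicle and full inhibition = artemisinin control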; conditions: P. falciparum in erythrocytes, SYBR Green DNA, 72 h; series mostly up to 28.7 µM
Summary of the method: as §3
Further: nearly all actives have a fitted effect of over 60% in size.

O=C(O)[C@@H]1[C@H]2C[C@H]3c4[nH]c5ccccc5c4CCN3C[C@@H]2CC[C@@H]1O
inactive: max response (CRL-7250) -7.72% | max response (HEK293) -7.97% | max response (HaCat) 4.24% | max response (KB-3-1) 7.03% | outcome (NIH3T3) | outcome (MCC-13) | outcome (MCC-26) | outcome (MKL-1) | outcome (MKL-2)

COc1cc(C(=O)NCCCCCC(=O)O)cc(OC)c1OC
inactive: Potency (PAD) | Potency (PC15) | Potency (PC26) | Potency (PC49) | Potency (SC27B) | Potency (TAB109) | Potency (TAB113) | Potency (TAB165) | max response (CRL-7250) -1.11% | outcome (HEK293) | max response (HaCat) 4.84% | max response (KB-3-1) 1.07% | max response (NIH3T3) 3.71% | outcome (HEK293T) | outcome (MCC-13) | outcome (MCC-26) | outcome (MKL-1) | outcome (MKL-2)

CN[C@@H]1[C@@H](O)[C@@H](O[C@@H]2[C@H](O)[C@H](O[C@H]3OC(CN)=CC[C@H]3N)[C@@H](N)C[C@H]2N)OCC1(C)O (some centres undefined)
inactive: max response (CRL-7250) 2.42% | max response (HEK293) 4.89% | max response (HaCat) 1.23% | max response (KB-3-1) 25.6% | max response (NIH3T3) 2.74% | outcome (MCC-13) | outcome (MCC-26) | outcome (MKL-1) | outcome (MKL-2)

CN[C@@H]1[C@H](O)[C@H](NC)[C@H]2O[C@@]3(O)C(=O)C[C@@H](C)O[C@H]3O[C@@H]2[C@H]1O
inactive: max response (CRL-7250) -3.95% | max response (HEK293) 1.03% | max response (HaCat) 0.231% | max response (KB-3-1) 16.3% | max response (NIH3T3) 2.69% | outcome (MCC-13) | outcome (MCC-26) | outcome (MKL-1) | outcome (MKL-2)

COc1cc(O)cc(O)c1
inactive: Potency (PAD) | Potency (PC15) | Potency (PC26) | Potency (PC49) | Potency (SC27B) | Potency (TAB109) | Potency (TAB113) | Potency (TAB165) | outcome (CRL-7250) | outcome (HEK293) | max response (HaCat) -8.13% | max response (KB-3-1) -4.6% | max response (NIH3T3) -7.04% | outcome (HEK293T) | outcome (MCC-13) | outcome (MCC-26) | outcome (MKL-1) | outcome (MKL-2)

CC(C)(C)C(=O)OCOC(=O)[C@@H]1N2C(=O)[C@@H](NC(=O)[C@H](N)c3ccccc3)[C@H]2SC1(C)C
inactive: Potency (PAD) | Potency (PC15) | Potency (PC26) | Potency (PC49) | Potency (SC27B) | Potency (TAB109) | Potency (TAB113) | Potency (TAB165) | Potency (W2) | max response (CRL-7250) -7.59% | max response (HEK293) -3.05% | max response (HaCat) -3.68% | max response (KB-3-1) -7.55% | max response (NIH3T3) -5.28% | outcome (MCC-13) | outcome (MCC-26) | outcome (MKL-1) | outcome (MKL-2)

CCOC(N)=O
inactive: Potency (PAD) | Potency (PC15) | Potency (PC26) | Potency (PC49) | Potency (SC27B) | Potency (TAB109) | Potency (TAB113) | Potency (TAB165) | Potency (W2) | max response (CRL-7250) 1.79% | max response (HEK293) -1.46% | max response (HaCat) -12.1% | max response (KB-3-1) -7.14% | outcome (NIH3T3) | outcome (MCC-13) | outcome (MCC-26) | outcome (MKL-1) | outcome (MKL-2)

CC(O)CCCCn1c(=O)c2c(ncn2C)n(C)c1=O (centres undefined)
inactive: Potency (PAD) | Potency (PC15) | Potency (PC26) | Potency (PC49) | Potency (SC27B) | Potency (TAB109) | Potency (TAB113) | Potency (TAB165) | Potency (W2) | max response (CRL-7250) 2.98% | max response (HEK293) 0.321% | max response (HaCat) -6.07% | max response (KB-3-1) -8.11% | max response (NIH3T3) 4.47% | outcome (MCC-13) | outcome (MCC-26) | outcome (MKL-1) | outcome (MKL-2)

Cc1ccsc1/C=C/C1=NCCCN1C
inactive: max response (CRL-7250) 3.4% | max response (HEK293) -1.17% | max response (HaCat) 3.54% | max response (KB-3-1) -0.196% | outcome (NIH3T3) | outcome (MCC-13) | outcome (MCC-26) | outcome (MKL-1) | outcome (MKL-2)

CCCCCC(C)N (centres undefined)
inactive: Potency (PC15) | Potency (PC26) | Potency (PC49) | Potency (SC27B) | Potency (TAB113) | Potency (TAB165) | max response (CRL-7250) -6.66% | max response (HEK293) -4.16% | max response (HaCat) -0.897% | max response (KB-3-1) -3.94% | max response (NIH3T3) 3.25% | outcome (MCC-13) | outcome (MKL-1) | outcome (MKL-2)

NNc1nnc(NN)c2ccccc12
inactive: Potency (PAD) | Potency (PC15) | Potency (PC26) | Potency (PC49) | Potency (SC27B) | Potency (TAB109) | Potency (TAB113) | Potency (TAB165) | max response (CRL-7250) 4.89% | max response (HEK293) -11.7% | max response (HaCat) 3.01% | max response (KB-3-1) -5.02% | outcome (NIH3T3) | outcome (MCC-13) | outcome (MKL-1) | outcome (MKL-2)

NS(=O)(=O)c1cc2c(cc1C(F)(F)F)NCNS2(=O)=O
inactive: Potency (PAD) | Potency (PC15) | Potency (PC26) | Potency (PC49) | Potency (SC27B) | Potency (TAB109) | Potency (TAB113) | Potency (TAB165) | Potency (W2) | max response (CRL-7250) -22.8% | max response (HEK293) -7.43% | max response (HaCat) 2.79% | max response (KB-3-1) -0.385% | max response (NIH3T3) -4.18% | outcome (MCC-13) | outcome (MCC-26) | outcome (MKL-1) | outcome (MKL-2)

Cn1c([N+](=O)[O-])cnc1COC(N)=O
inactive: Potency (PAD) | Potency (PC15) | Potency (PC26) | Potency (PC49) | Potency (SC27B) | Potency (TAB109) | Potency (TAB113) | Potency (TAB165) | Potency (W2) | max response (CRL-7250) -9.26% | max response (HEK293) 2.06% | max response (HaCat) -19.4% | max response (KB-3-1) -4.93% | max response (NIH3T3) 2.03% | outcome (MCC-13) | outcome (MCC-26) | outcome (MKL-1) | outcome (MKL-2)

CCc1cccc(CC)c1NC(=O)CN(CC(=O)O)CC(=O)O
inactive: Potency (PAD) | Potency (PC15) | Potency (PC26) | Potency (PC49) | Potency (SC27B) | Potency (TAB109) | Potency (TAB113) | Potency (TAB165) | Potency (W2) | max response (CRL-7250) -19.6% | max response (HEK293) -1.81% | max response (HaCat) -2.45% | max response (KB-3-1) -15.5% | max response (NIH3T3) -0.454% | outcome (MCC-13) | outcome (MKL-1) | outcome (MKL-2)

— PubChem BioAssay (NCATS)
